Results on eight sequences are retold here after paper PMC7862700, “An all-to-all approach to the identification of sequence-specific readers for epigenetic DNA modifications on cytosine”.

What all share (assay): DAPPL (digital affinity profiling via proximity ligation, sequencing); 10 mM Tris-HCl pH 7.5, 50 mM NaCl, 1 mM DTT, 4% glycerol, room temperature, 30 min; GST-TFs on glutathione beads, 16-mer random dsDNA library, 0.1% formaldehyde crosslink after washing; high values mean tight binding
Holding throughout (details): protein: recombinant; tags: N-terminal GST; dsDNA, one strand shown

One assay deals with T1, FLI1 (Homo sapiens, UniProt Q01543 1-452).
T1 sequence: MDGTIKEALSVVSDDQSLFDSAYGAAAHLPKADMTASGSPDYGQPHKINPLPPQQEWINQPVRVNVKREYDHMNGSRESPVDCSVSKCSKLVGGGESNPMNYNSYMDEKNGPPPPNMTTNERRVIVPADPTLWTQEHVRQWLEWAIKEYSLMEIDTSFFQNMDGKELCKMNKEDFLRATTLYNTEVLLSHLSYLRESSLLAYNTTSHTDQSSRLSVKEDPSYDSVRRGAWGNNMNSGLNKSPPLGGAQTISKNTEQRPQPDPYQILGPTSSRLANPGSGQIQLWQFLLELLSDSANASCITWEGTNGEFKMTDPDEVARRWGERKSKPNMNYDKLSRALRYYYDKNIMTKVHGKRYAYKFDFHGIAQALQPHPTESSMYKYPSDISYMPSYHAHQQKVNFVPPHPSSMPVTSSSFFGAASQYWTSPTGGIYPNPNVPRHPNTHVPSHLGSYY
Summed up: (§1)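 Human transcription factors carrying a GST fusion were produced in yeast, bound to glutathione beads, tagged with DNA barcodes and pooled together with a tag-only sample. Each pool was held with 200 nmole of a random double-stranded 16-mer DNA library in Tris/NaCl/DTT/glycerol buffer for 30 min at room temperature, then washed, crosslinked in 0.1% formaldehyde, proximity-ligated with BsaI/T4 ligase (1 h, 37 °C), PCR-amplified and sequenced on an Illumina NextSeq500. Binding signal is the read frequency of each hexamer for a given factor divided by its frequency in the tag-only sample.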

The next assay addresses T2, ELK1 (Homo sapiens, UniProt P19419 1-428).
T2 sequence: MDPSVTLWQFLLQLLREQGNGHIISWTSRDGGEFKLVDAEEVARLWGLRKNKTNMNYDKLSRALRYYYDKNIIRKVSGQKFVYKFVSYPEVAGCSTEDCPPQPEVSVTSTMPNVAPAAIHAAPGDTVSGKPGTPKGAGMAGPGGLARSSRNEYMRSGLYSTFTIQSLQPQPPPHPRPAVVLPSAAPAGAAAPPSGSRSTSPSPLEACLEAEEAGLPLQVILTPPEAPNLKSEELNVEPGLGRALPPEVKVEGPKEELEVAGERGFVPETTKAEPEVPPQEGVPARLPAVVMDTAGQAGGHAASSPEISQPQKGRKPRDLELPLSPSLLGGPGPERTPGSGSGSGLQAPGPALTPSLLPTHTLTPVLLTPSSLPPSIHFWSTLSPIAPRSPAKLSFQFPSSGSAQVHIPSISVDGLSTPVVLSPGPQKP
Summed up: as §1

The target in a further assay is T3, GABPA (Homo sapiens, UniProt Q06546 1-454).
T3 sequence: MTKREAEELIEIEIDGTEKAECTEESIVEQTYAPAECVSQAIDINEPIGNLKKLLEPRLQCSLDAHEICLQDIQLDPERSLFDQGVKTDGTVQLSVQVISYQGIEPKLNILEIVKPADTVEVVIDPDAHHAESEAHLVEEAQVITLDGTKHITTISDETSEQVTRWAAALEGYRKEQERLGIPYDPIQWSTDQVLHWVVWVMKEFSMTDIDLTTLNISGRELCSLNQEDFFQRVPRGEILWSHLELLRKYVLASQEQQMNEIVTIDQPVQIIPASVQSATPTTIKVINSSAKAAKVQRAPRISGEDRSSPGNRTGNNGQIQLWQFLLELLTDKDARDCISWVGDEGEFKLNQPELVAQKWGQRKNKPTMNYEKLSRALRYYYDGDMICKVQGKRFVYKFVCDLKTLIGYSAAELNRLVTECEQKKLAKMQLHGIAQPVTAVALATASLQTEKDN
Summed up:
as §1

For another assay, the target named is T4, ERG (Homo sapiens, UniProt P11308 1-479).
T4 sequence: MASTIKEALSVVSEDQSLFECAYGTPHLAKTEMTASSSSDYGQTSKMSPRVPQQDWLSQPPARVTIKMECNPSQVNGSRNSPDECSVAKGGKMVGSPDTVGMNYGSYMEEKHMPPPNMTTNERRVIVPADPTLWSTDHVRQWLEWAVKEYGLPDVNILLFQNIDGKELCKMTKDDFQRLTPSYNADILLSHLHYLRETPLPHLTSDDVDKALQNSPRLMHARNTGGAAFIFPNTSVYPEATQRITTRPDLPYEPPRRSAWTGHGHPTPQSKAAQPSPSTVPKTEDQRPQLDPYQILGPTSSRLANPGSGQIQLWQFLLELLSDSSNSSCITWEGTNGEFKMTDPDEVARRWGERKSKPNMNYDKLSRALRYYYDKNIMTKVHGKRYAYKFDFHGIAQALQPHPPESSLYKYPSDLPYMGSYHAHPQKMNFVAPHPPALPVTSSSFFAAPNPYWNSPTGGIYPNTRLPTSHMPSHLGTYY
Summed up: as §1

For the next assay, the target named is ELF1 (Homo sapiens, UniProt P32519 1-619). Summed up:
as §1

Another assay concerns the target T5, EHF (Homo sapiens, UniProt Q9NZC4 1-300).
T5 sequence: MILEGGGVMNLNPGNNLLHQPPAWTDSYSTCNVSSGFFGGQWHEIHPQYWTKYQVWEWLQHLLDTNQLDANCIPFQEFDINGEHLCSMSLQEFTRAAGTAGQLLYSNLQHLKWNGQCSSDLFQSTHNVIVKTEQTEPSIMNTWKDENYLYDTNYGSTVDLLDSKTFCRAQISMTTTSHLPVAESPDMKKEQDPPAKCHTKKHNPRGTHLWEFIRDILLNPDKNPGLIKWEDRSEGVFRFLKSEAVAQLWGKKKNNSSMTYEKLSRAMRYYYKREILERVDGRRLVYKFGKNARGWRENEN
Summed up: as §1

The next assay deals with SPI1 (Homo sapiens, UniProt P17947 1-270). Summed up: as §1
The next assay deals with SPIB (Homo sapiens, UniProt Q01892 1-262). Summed up: as §1
Chain of SPIB (Q01892 whole entry): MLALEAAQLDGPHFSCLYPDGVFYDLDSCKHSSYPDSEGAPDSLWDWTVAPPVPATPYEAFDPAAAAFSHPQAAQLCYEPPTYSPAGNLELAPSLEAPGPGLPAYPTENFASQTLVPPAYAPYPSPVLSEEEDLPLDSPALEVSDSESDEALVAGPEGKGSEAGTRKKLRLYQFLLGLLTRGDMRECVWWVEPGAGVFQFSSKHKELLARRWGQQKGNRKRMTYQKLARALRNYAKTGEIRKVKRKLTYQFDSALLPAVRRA
The next assay concerns the target T6, ELK3 (Homo sapiens, UniProt P41970 1-407).
T6 sequence: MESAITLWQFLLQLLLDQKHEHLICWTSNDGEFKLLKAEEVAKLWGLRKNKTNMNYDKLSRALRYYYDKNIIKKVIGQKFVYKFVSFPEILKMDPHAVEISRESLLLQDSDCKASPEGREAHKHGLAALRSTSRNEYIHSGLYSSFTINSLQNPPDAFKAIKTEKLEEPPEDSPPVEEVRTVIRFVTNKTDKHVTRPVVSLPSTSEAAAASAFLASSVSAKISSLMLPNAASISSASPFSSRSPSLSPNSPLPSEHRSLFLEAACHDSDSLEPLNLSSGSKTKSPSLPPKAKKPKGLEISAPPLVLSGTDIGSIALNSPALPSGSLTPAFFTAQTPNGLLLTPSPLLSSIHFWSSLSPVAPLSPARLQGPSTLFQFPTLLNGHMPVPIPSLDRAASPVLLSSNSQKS
Summed up:
as §1

Chain of ELF1 (P32519 whole entry): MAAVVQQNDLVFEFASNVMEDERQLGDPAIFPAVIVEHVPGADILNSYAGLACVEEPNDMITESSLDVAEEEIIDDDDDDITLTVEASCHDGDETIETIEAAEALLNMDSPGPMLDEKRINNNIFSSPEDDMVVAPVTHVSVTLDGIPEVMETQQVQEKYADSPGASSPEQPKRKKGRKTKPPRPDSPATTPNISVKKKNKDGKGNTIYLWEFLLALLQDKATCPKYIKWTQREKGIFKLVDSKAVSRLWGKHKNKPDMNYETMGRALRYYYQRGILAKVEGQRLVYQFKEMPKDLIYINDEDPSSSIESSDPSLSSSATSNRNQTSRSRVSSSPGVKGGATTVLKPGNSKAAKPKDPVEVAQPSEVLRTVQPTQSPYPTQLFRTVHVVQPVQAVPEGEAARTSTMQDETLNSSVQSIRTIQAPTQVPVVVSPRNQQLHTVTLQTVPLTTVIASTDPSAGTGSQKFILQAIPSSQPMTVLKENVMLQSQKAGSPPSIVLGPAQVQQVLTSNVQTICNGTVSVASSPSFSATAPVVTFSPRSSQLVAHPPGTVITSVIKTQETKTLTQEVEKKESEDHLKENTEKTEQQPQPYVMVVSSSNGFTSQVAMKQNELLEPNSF

For the sequence TAGTAT, the binding signal in the assay with FLI1 is 1.25 fold enrichment (6-mer frequency, TF over GST control); in the assay with ELK1 it was 1.34 fold enrichment (6-mer frequency, TF over GST control); with GABPA, 1.28 fold enrichment (6-mer frequency, TF over GST control); in the assay with ERG, 1.23 fold enrichment (6-mer frequency, TF over GST control); with ELF1 it was 1.29 fold enrichment (6-mer frequency, TF over GST control); in the assay with EHF it was 1.38 fold enrichment (6-mer frequency, TF over GST control). Moreover, the binding signal with SPI1 is 1.23 fold enrichment (6-mer frequency, TF over GST control); with SPIB, 1.33 fold enrichment (6-mer frequency, TF over GST control); in the assay with ELK3 it was 1.15 fold enrichment (6-mer frequency, TF over GST control).

Regarding AATAGC, the binding signal is 1.17 fold enrichment (6-mer frequency, TF over GST control) with FLI1; 1.14 fold enrichment (6-mer frequency, TF over GST control) with ELK1; 1.17 fold enrichment (6-mer frequency, TF over GST control) in the assay with GABPA; 1.12 fold enrichment (6-mer frequency, TF over GST control) with ERG; 1.09 fold enrichment (6-mer frequency, TF over GST control) in the assay with ELF1; 1.23 fold enrichment (6-mer frequency, TF over GST control) with EHF. Moreover, the binding signal with SPI1 is 1.15 fold enrichment (6-mer frequency, TF over GST control); with SPIB, 1.16 fold enrichment (6-mer frequency, TF over GST control); with ELK3 it was 1.1 fold enrichment (6-mer frequency, TF over GST control).

Consider CCTGGA, for which the binding signal with FLI1 is 1.53 fold enrichment (6-mer frequency, TF over GST control); in the assay with ELK1, 1.44 fold enrichment (6-mer frequency, TF over GST control); with GABPA it was 1.43 fold enrichment (6-mer frequency, TF over GST control); with ERG, 1.45 fold enrichment (6-mer frequency, TF over GST control); in the assay with ELF1 it was 1.4 fold enrichment (6-mer frequency, TF over GST control); with EHF, 1.44 fold enrichment (6-mer frequency, TF over GST control). Besides, the binding signal with SPI1 is 1.21 fold enrichment (6-mer frequency, TF over GST control); with SPIB it was 1.5 fold enrichment (6-mer frequency, TF over GST control); in the assay with ELK3, 1.39 fold enrichment (6-mer frequency, TF over GST control).

For TTCTAT, the binding signal in the assay with FLI1 is 1.4 fold enrichment (6-mer frequency, TF over GST control); with ELK1, 1.49 fold enrichment (6-mer frequency, TF over GST control); with GABPA it was 1.31 fold enrichment (6-mer frequency, TF over GST control); with ERG it was 1.26 fold enrichment (6-mer frequency, TF over GST control); with ELF1 it was 1.46 fold enrichment (6-mer frequency, TF over GST control); with EHF, 1.42 fold enrichment (6-mer frequency, TF over GST control). In addition, the binding signal in the assay with SPI1 was 1.36 fold enrichment (6-mer frequency, TF over GST control); with SPIB, 1.41 fold enrichment (6-mer frequency, TF over GST control); in the assay with ELK3, 1.35 fold enrichment (6-mer frequency, TF over GST control).

With AATTTA, the binding signal is 1.17 fold enrichment (6-mer frequency, TF over GST control) with FLI1; 1.3 fold enrichment (6-mer frequency, TF over GST control) with ELK1; 1.24 fold enrichment (6-mer frequency, TF over GST control) with GABPA; 1.19 fold enrichment (6-mer frequency, TF over GST control) in the assay with ERG; 1.24 fold enrichment (6-mer frequency, TF over GST control) in the assay with ELF1; 1.19 fold enrichment (6-mer frequency, TF over GST control) with EHF. Moreover, the binding signal with SPI1 was 1.2 fold enrichment (6-mer frequency, TF over GST control); with SPIB it was 1.4 fold enrichment (6-mer frequency, TF over GST control); with ELK3, 1.16 fold enrichment (6-mer frequency, TF over GST control).

Consider TCTCAC, for which the binding signal was 1.45 fold enrichment (6-mer frequency, TF over GST control) with FLI1; 1.45 fold enrichment (6-mer frequency, TF over GST control) in the assay with ELK1; 1.43 fold enrichment (6-mer frequency, TF over GST control) with GABPA; 1.41 fold enrichment (6-mer frequency, TF over GST control) in the assay with ERG; 1.39 fold enrichment (6-mer frequency, TF over GST control) with ELF1; 1.39 fold enrichment (6-mer frequency, TF over GST control) with EHF. Also, the binding signal with SPI1 was 1.36 fold enrichment (6-mer frequency, TF over GST control); in the assay with SPIB, 1.48 fold enrichment (6-mer frequency, TF over GST control); with ELK3, 1.58 fold enrichment (6-mer frequency, TF over GST control).

Take ACGCTT: the binding signal with FLI1 was 1.4 fold enrichment (6-mer frequency, TF over GST control); in the assay with ELK1, 1.34 fold enrichment (6-mer frequency, TF over GST control); in the assay with GABPA, 1.37 fold enrichment (6-mer frequency, TF over GST control); in the assay with ERG, 1.33 fold enrichment (6-mer frequency, TF over GST control); with ELF1, 1.37 fold enrichment (6-mer frequency, TF over GST control); in the assay with EHF it was 1.35 fold enrichment (6-mer frequency, TF over GST control). Besides, the binding signal with SPI1 is 1.23 fold enrichment (6-mer frequency, TF over GST control); in the assay with SPIB, 1.5 fold enrichment (6-mer frequency, TF over GST control); in the assay with ELK3, 1.44 fold enrichment (6-mer frequency, TF over GST control).

For TCCCTC, the binding signal was 1.58 fold enrichment (6-mer frequency, TF over GST control) with FLI1; 1.6 fold enrichment (6-mer frequency, TF over GST control) with ELK1; 1.47 fold enrichment (6-mer frequency, TF over GST control) with GABPA; 1.45 fold enrichment (6-mer frequency, TF over GST control) with ERG; 1.51 fold enrichment (6-mer frequency, TF over GST control) with ELF1; 1.48 fold enrichment (6-mer frequency, TF over GST control) with EHF. For the same sequence, the binding signal with SPI1 was 1.5 fold enrichment (6-mer frequency, TF over GST control); with SPIB it was 1.58 fold enrichment (6-mer frequency, TF over GST control); with ELK3 it was 1.47 fold enrichment (6-mer frequency, TF over GST control).
